Shown are actives, neighbours in structure and some others; about 13% of the full set was active somewhere.
USP30 block = inhibitors of human USP30 deubiquitinase. AID 1645860, 2021. inhibition, % at 25 µM. Ubiquitin carboxyl-terminal hydrolase 30 (Homo sapiens), Q70CQ3. hit rate 5.3% among 47,000. purified USP30, Ub-rhodamine cleavage fluorescence
USP28 block = inhibitors of human USP28 deubiquitinase. Ubiquitin carboxyl-terminal hydrolase 28 (Homo sapiens), Q96RU2. purified USP28, Ub-rhodamine cleavage fluorescence, 30 min. inhibition, % at 25 µM. hit rate 3% among 47,000. AID 1645857, 2021
USP17 block = inhibitors of human USP17 deubiquitinase; inhibition, % at 50 µM; purified USP17, Ub-rhodamine cleavage fluorescence, 3 h; Ubiquitin carboxyl-terminal hydrolase 17-like protein 5 (Homo sapiens), A8MUK1; hit rate 6.5% among 47,000; AID 1645855, 2021
USP8 block = inhibitors of human USP8 deubiquitinase. purified USP8, Ub-rhodamine cleavage fluorescence, 30 min. inhibition, % at 20 µM. Ubiquitin carboxyl-terminal hydrolase 8 (Homo sapiens), P40818. hit rate 4.2% among 47,000. AID 1645853, 2021
Target sequence (P40818 whole entry, looked up): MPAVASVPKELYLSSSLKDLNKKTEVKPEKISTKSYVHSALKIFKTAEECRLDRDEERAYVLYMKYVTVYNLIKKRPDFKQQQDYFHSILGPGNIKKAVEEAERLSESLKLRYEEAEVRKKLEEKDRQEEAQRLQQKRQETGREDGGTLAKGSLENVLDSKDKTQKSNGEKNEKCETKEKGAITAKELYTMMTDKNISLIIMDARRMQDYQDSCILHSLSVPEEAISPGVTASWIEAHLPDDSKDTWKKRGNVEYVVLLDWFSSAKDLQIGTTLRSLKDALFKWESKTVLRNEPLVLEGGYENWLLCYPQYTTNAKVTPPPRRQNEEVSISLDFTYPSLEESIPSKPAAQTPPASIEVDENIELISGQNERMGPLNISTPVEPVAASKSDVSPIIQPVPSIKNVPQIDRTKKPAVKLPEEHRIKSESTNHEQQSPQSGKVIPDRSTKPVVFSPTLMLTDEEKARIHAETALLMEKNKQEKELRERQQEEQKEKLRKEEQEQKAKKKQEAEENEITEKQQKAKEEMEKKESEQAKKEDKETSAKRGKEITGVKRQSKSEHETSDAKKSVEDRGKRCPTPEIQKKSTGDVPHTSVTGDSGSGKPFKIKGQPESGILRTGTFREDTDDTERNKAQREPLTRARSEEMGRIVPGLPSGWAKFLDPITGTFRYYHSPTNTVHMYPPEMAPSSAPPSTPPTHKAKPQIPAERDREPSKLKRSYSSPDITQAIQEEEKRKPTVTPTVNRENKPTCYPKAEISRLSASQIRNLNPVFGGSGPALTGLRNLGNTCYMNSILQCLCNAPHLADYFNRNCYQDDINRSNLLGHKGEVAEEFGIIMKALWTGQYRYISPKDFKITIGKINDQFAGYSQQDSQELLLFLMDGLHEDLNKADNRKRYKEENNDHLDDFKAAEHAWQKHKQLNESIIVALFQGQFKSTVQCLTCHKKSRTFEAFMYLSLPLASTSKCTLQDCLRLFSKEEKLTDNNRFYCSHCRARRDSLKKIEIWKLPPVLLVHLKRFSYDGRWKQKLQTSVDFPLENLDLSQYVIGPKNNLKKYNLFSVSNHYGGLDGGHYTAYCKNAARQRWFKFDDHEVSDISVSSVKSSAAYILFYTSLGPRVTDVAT
Each line names hits and unclear results; the compound was inactive in the other large screens. Cut-off read from the data, not from the text of the source: active = inhibition above about 30%; inactive = the rest.

COc1ccc(C(C(=O)NC2CCCC2)N(C(=O)Cn2nnc(-c3ccc(C)o3)n2)c2ccccc2C)cc1 (stereo unspecified)	none
COc1cccc(C(=O)NCc2cc(-c3ccc(F)cc3F)on2)c1OC	USP30 block 40
O=C1c2ccccc2S(=O)(=O)N1Cc1ccc2nsnc2c1	USP28 block 35
N#Cc1cccc(CN2CCC3(Cc4ccccc4CNC3=O)C2)c1 (stereo unspecified)	none
N#Cc1cccc(S(=O)(=O)c2c[nH]c3cc(Cl)ccc3c2=O)c1	USP17 block 46, USP8 block 57
COCCCn1c(C2CCCCC2)nc2c(c(=O)c3ccccc3n2C)c1=O	none
Cc1ccc(S(=O)(=O)N[C@H](C(=O)N2CCC(C(=O)N[C@@H](Cc3ccccc3)C(=O)O)CC2)C(C)C)cc1	USP30 block 32
CN(C)c1ncnc2c1c(-c1ccccc1)cn2-c1ccc(F)cc1	none
Cc1ccc2nc(NC(=O)C3CCCN3S(=O)(=O)c3ccc4c(c3)OCCO4)sc2c1 (stereo unspecified)	USP28 block 53.4
O=C(Nc1ccccc1Cl)N1C[C@@H]2c3nccn3-c3ccccc3[C@@H]2C1	none
CCn1c(=O)n(CC(=O)c2ccccc2F)c2c(C(N)=O)nc(-c3ccco3)nc21	none
O=C1CC(C(=O)Nc2ccc3c(c2)OCO3)n2ncnc2N1 (stereo unspecified)	none
Cc1ccc(NC(=O)C2CCCC2)cc1S(=O)(=O)N1CCOCC1	none
CC(=O)c1cc2c(cc1NC(=O)c1oc3c(c1C)-c1[nH]ncc1CC3)OCO2	USP17 block 42.6, USP8 block 30.7
CC(C)[C@H](NC(=O)C1CCN(C(=O)[C@@H](N)Cc2ccccc2)CC1)C(=O)NCc1ccc(F)cc1	none
O=C(NCc1ccccn1)c1ccc(-c2ccc(N3CCSCC3)nc2)cc1	USP30 block 82.3, USP28 block 32.7, USP17 block 59.6
O=C(Nc1ccc(-c2cn3ccccc3n2)cc1)C1C=C2C=C(Br)C=CC2OC1=O (stereo unspecified)	USP30 block 49.1, USP28 block 51.5
CS(=O)(=O)N1CCCc2cc(C(=O)NCc3ccc4c(c3)OCO4)ccc21	none
CC1CCc2cc(F)ccc2N1S(=O)(=O)c1cc(Br)cnc1N (stereo unspecified)	USP28 block 33.5
CN(C(=O)Cn1c(=O)n(CCC(=O)NCc2ccc3c(c2)OCO3)c(=O)c2ccccc21)C1CCCCC1	USP30 block 30
O=C(COc1coc(CN2CCc3ccccc3C2)cc1=O)Nc1ccccc1F	none
COc1cc(Cl)c(C)cc1NC(=O)Cn1c(=O)n(CC(=O)NCc2ccco2)c(=O)c2ccccc21	USP28 block 39, USP17 block 50, USP8 block 64
O=C(COc1ccccc1[N+](=O)[O-])Nc1cccc(-c2nc3ccccc3[nH]2)c1	none
O=C(CSc1nnc(CNC(=O)c2ccccc2F)o1)Nc1ccc(Br)cc1	USP17 block 32.6
CC1=CC2N(c3ccccc31)C(C(=O)C(C)(C)C)C(C(=O)c1ccc3c(c1)OCO3)C21C(=O)Nc2ccccc21 (stereo unspecified)	USP8 block 68.3
O=C(NC1=NCCS1)c1cnn(Cc2ccccc2)c1	none
Cc1nc(C(N)=O)c2[nH]c(=O)n(C3CCCCC3)c2n1	none
Cc1cc(C)c2cc(CN(CCc3ccccc3)C(=O)Nc3ccccc3)c(=O)[nH]c2c1	USP17 block 61.6
CCOc1ncccc1CNC(=O)Cc1c[nH]c2ccccc12	none
O=C1OCC(c2ccc(F)cc2)=C1c1ccccc1[N+](=O)[O-]	none
COc1ccc(/C=C/C(=O)Nc2ccc3nc(N4CCN(c5ncccn5)CC4)cc(C)c3c2)cc1	USP17 block 43, USP8 block 88
Cc1ccc(NC(=O)c2cc(=O)c3ccccc3o2)cc1S(=O)(=O)N1CCOCC1	USP30 block 35.5
CC(C)CNc1ncnc2c1sc1nc(-c3ccccc3)c3c(c12)CCC3	USP8 block 39.0 (no result: USP17 block)
Cc1ccc(CNC(=O)c2ccc(N3C(=O)C(C)CS3(=O)=O)cc2)cc1 (stereo unspecified)	none
CC(C)(C)OC(=O)N1CCC[C@H]1c1nnc(SCc2ccc(F)cc2)o1	none
N#Cc1c(-c2ccc(Cl)cc2)cc(-c2cccs2)nc1N	USP17 block 38.2
